HepG2 tox: HepG2 cytotoxicity, counter-screen for TGF-b inhibitors. HepG2 CAGA-GFP viability, ATP luminescence, 18 h. Potency, µM (series often up to 46.1 µM), for the others: at the highest dose activity change, negative = cytotoxicity, actives largely listed as cytotoxic. AID 588856. actives 0.76% (n = 410,000)
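HepG2 CAGA-GFP cells (1000/well, DMEM with 1% FBS) received compound, then TGF-beta at 500 pg/mL final, and were incubated 18 hours at 37 degrees C. Viability was read by CellTiter-Glo luminescence. Media-only wells were set as complete cell-killing and DMSO as no toxicity.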
ATXN2 expr inh: inhibitors of ATXN2 expression. HEK-293 ATXN2-luciferase reporter, luminescence, 24 h. Potency, µM (titrated, usually from 57 µM), for inactives: top-dose activity change, negative = inhibition, hits mostly inhibitors. actives 0.72% (n = 360,000). AID 1745845; further: on the % scale 0 is the no-effect control and ±100 the full control effect; nearly all actives have a fitted effect of over 55% in size
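ATXN2-luciferase reporter cells (luciferase flanked by upstream and downstream ATXN2 gene portions) were treated 24 h at 37 °C with compounds at up to 57 uM. SteadyGlo luminescence gave expression; GF-AFC fluorescence gave viability.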
TGFb SMAD3 inh: blocks TGF-b signaling; HepG2 CAGA-GFP TGF-b/SMAD3 reporter, GFP fluorescence, 18 h; TGF-beta stimulated, 500 pg/mL final; Potency, µM (highest dose often 46.1 µM), inactives show top-dose activity, negative = inhibition, hits mostly inhibitors; actives 1.2% (n = 410,000); further: on the % scale 0 is the no-effect control and ±100 the full control effect; nearly all actives have a fitted effect of over 65% in size
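First, reporter cells (HEPG2 CAGA-GFP) rested 2 h at 37 degrees C. Next, compounds were pinned in and TGF-beta added to 500 pg/mL final. After 18 h, GFP was imaged per cell and summed per well.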
ATXN viability: reduces viability in counter-screen for ATXN expression inhibitors; S2 cells (HEK-293 line with an ATXN2-luciferase reporter) viability, CellTiter-Fluor protease fluorescence, 24 h; AID 651635; Potency, µM (doses to about 56.7 µM), usual class: cytotoxic; actives 0.49% (n = 400,000); further: nearly all actives have a fitted effect of over 40% in size
HT1080 IDH1KD tx: HT-1080 IDH1 knockdown cell toxicity (counter line); HT-1080 IDH1 knockdown viability, ATP luminescence, 48 h; Potency, µM (series often up to 46.1 µM), without a hit: top-dose activity, negative = toxicity, hits mostly cytotoxic; AID 686971; actives 2% (n = 360,000);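 further: 0% = DMSO wells and -100% = cell-free medium wells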
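Assay cells: HT-1080 with IDH1 knockdown, 750 per well, RPMI/5% FBS. Exposure: 48 h at 37 °C following 2 h pre-incubation. Read: CellTiter-Glo luminescence; fitted concentration-response, curve class assigned.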
HT1080NT lethal: kills 2HG-producing HT-1080-NT fibrosarcoma cells | HT-1080-NT fibrosarcoma viability, CellTiter-Glo ATP luminescence, 48 h | Potency, µM (titrated, usually from 46.1 µM), inactives show at the top dose activity, negative = less viability, actives largely listed as cytotoxic | actives 1.6% (n = 360,000) | AID 686970;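 further: NT is the 2HG producing partner of a matched IDH1 knockdown line; 0% = DMSO-treated cells and -100% = media-only wells without cells; nearly all actives have a fitted effect of over 55% in size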
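Viability of the 2HG-overproducing fibrosarcoma line after 48 hours of compound exposure at 37 degrees C was determined by luminescence with CellTiter-Glo, and concentration-effect curves were then fitted and categorized.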
* hit, by the source's call; i = inactive; ? = inconclusive; nt = not tested or not shown; [ ] = remark or other dose. A selection: hits, their analogues and other compounds. The true share with any hit is near 3.8%. The call rests on the fitted dose curve; in most records, active means well fitted curve in the direction sought with a large enough effect; inconclusive means small, poorly fitted or top-dose-only effect, or another doubt; inactive means no such curve, though single readings can be large; an effect the other way counts as inactive or inconclusive. Potency means the concentration at half of the fitted maximal effect.

SMILES | HepG2 tox | ATXN2 expr inh | TGFb SMAD3 inh | ATXN viability | HT1080 IDH1KD tx | HT1080NT lethal
CC(C)Cc1cc(C(=O)Nc2ccc3c(c2)OCO3)no1 | -22% | 20% | 5% | ? | 5.2µM* | ?
O=C(NCc1ccccc1)c1nc(S(=O)(=O)Cc2ccc(F)cc2)ncc1Cl | -112% | nt | ? | nt | nt | nt
Cc1ccc(NC(=O)/C=C/c2ccco2)nc1 | -3% | 34% | -12% | i | 0.0058µM* | 0.046µM*
Cc1ccc(NC(=O)CCCn2c(=O)c3cccn3c3ccccc32)c(C)c1 | -16% | nt | -12% | nt | nt | nt
COc1ccccc1N1CCN(CCCNC(=O)c2cnn(-c3cccc(Cl)c3)c2C2CCN(C(=O)OC(C)(C)C)CC2)CC1 | 13µM* | nt | 13µM* | nt | nt | nt
Cc1ccc(-c2nn(CC(=O)NCc3cc(-c4nn(C)c(=O)c5ccccc45)ccc3C)c(=O)c3ccccc23)cc1 | 3.5µM* | 11µM* | 0% | 13µM* | ? | ?
CCn1nc(C)cc1C(=O)Sc1cccc(Cl)c1 | -34% | -1% | ? | i | ? | 18µM*
CCCCNC(=S)Nc1ccc([N+](=O)[O-])cc1 | -48% | -20% | 11µM* | i | ? | ?
CCOC(=O)C1=C(CN2CCN(c3ccccc3F)CC2)NC(=O)NC1c1ccc(OC)cc1 (stereo unspecified) | 5% | nt | 8% | nt | nt | nt
COc1cccc2c1C(=O)c1c(O)c3c(c(O)c1C2=O)C[C@@](O)(C(=O)CO)C[C@@H]3O[C@H]1C[C@H](N)[C@H](O[C@@H]2CCCCO2)[C@H](C)O1 | nt | 0.4µM* | nt | 16µM* | nt | nt
COc1cc(Cl)c(C)cc1NC(=O)CCn1c(=O)c2cccn2c2cccnc21 | 3% | nt | ? | nt | nt | nt
Cc1ccc(C(=O)CSc2nnc3ccccn23)c(C)c1 | -28% | -17% | ? | i | 6% | 2%
CCCn1c(CN2CCN(C(=O)OCC)CC2)nc2cc(NC(=O)CC)ccc21 | 1% | -21% | ? | i | 5.8µM* | 7.3µM*
OC(c1ccc2c(c1)CN(Cc1cccc3nccnc13)CCO2)C1CCCCC1 (stereo unspecified) | nt | nt | nt | i | nt | nt
CCCCN(CC)C(=O)CSc1nc2n[nH]c(C)c2c(=N)n1-c1cccc(OC)c1 | -30% | nt | 4.5µM* | nt | nt | nt
COc1ccc2c(c1)OC(C)CN(CCC(=O)NCC1OCCc3ccccc31)C2 (stereo unspecified) | nt | nt | nt | i | nt | nt
CCOc1ccc2nc(N3CCCC(C(=O)NCCCN4C(C)CCCC4C)C3)sc2c1 (stereo unspecified) | -30% | 11% | -3% | ? | ? | ?
CCOc1ccc(N2CC(c3nc4ccccc4n3CCOc3ccccc3)CC2=O)cc1 (stereo unspecified) | -24% | ? | 16µM* | ? | nt | nt
CCc1c(O)cc(O)c(C(=O)c2ccc(OCCN3CCOCC3)c(OC)c2)c1CC(=O)N(CCOC)CCOC | nt | 1.1µM* | nt | nt | nt | nt
Cc1cc(SCC(=O)Nc2cccc(S(=O)(=O)NC3=NCCCCC3)c2)nc2ccccc12 | -35% | nt | 11µM* | i | -8% | 0%
COc1ccc(CCNC(=O)c2cn(C)c3ccc(S(=O)(=O)N(C)C)cc3c2=O)cc1OC | -13% | -8% | ? | i | nt | nt
COc1ccc(C(=O)/C=C/c2ccc(O)cc2)cc1 | -32% | 0% | -17% | i | 2% | -28%

Source: PubChem BioAssay
